# Results from PubChem BioAssay (NCI).
# About 83,000 compounds went through this panel and 20% of them were active in at least one assay; those are over-represented in the sample as a whole.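 Interpretation: 100, growth as untreated; towards 0, rising growth inhibition; 0, no net growth; 0 to -100, cell death. Compounds scoring below 10 were considered active.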 A number with no mark means an inactive call. Active and inactive are the calls of the source.
# Tested on: MDA-MB-468 breast
# Test: NCI-60 one-dose screen, 48 h (100 = growth as untreated, 0 = no growth, -100 = all killed)
# Settings: 10 µM unless noted
row,SMILES,growth
1,CC(=O)O[C@H]1C(=O)[C@@]2(C)[C@H]([C@H](OC(=O)c3ccccc3)[C@]3(O)C[C@H](OC(=O)[C@H](OC(=O)CCC(=O)OC4CCC(S/N=C(N)/N=C(\N)N(C)C)CC4)[C@@H](NC(=O)c4ccccc4)c4ccccc4)C(C)=C1C3(C)C)[C@]1(OC(C)=O)CO[C@@H]1C[C@@H]2O (stereo partly drawn),-6.44% (active)
2,Nc1c(C(=O)Nc2ccccc2Cl)sc2nc3c(cc12)C(=O)CCC3,24.9%
3,COc1ccc(C(=O)N2c3ccccc3Sc3ccccc32)c(C(F)(F)F)c1,29.7%
4,Cc1cc(=O)[nH]c2c(C#N)cnn12,106%
5,CCOC(=O)C1(Cc2ccccc2)CCN(Cc2cccc(OC)c2O)CC1,-9.39% (active)
6,C=C1C(=O)O[C@H]2[C@H]1CC/C(COC(=O)c1cccc3ccccc13)=C\CC[C@@]1(C)O[C@@H]21,-45.1% (active)
7,Fc1ccc(-c2nn3c(-c4cc(C(F)(F)F)cc(C(F)(F)F)c4)nnc3s2)cc1,25.5%
8,Cn1/c(=N\N=C\c2ccccc2OCCO)sc2ccccc21,103%
9,Cc1ccc(O)c(C(=O)c2ccccc2)c1,103%
10,N[C@@H]1CCCN(c2c(/C=C3\SC(=O)NC3=O)cccc2-c2ccccc2)C1,55.8%
11,CN1CCN(CCOc2ccc(-c3cnc4c(-c5ccc(F)cc5)cnn4c3)cc2)CC1,61.3%
12,Cc1cc(C(=O)O)c(N)c(C)n1,120%
13,O=C1c2ccccc2OC=C(c2ccccc2)N1CCCCNc1ccc(F)cc1,76.3%
